A short description of experiment [1]: Cell Viability - BJ (AID 421; calls by dose curve;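 also: potency is read from the fitted curve at half-maximal effect; cells exposed to compound for 40 hours at 37 °C before readout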). Particulars: BJ fibroblast viability, qHTS. Put shortly: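 Normal human BJ foreskin fibroblasts, 1500/well in complete medium, treated 40 hr at 37 °C. Cellular ATP by CellTiter-Glo luminescence; normalized to DMSO and 100 uM tamoxifen, AC50 from Hill fit.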
Experiment [2] can be described thus: Cell Viability - MRC5 (AID 434; calls by dose curve;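 also: potency is read from the fitted curve at half-maximal effect; potency reflects cytotoxicity seen as loss of intracellular ATP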). As to conditions: MRC5 lung fibroblast viability, qHTS. In a few lines: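 MRC5 normal human lung fibroblasts, 1500 cells/well, exposed to compound for 40 hr at 37 C. Cellular ATP was read by CellTiter-Glo luminescence; data normalized to DMSO and 100 uM tamoxifen, with AC50 from Hill fits.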
A general note: Quantitative high-throughput screening tests each substance at several concentrations.

In experiment [3] the target is Mitogen-activated protein kinase 10 (Mus musculus) (UniProt Q61831). Kind of experiment: JNK3 AlphaScreen Assay (AID 530; active = well fitted curve in either direction with a large enough effect, not every such curve was filed as active;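 also: kinase came from lysate of stimulated human HepG2 cells; signal reports phosphorylation of biotinylated GST-cJun 1-79 at Ser73 with 10 µM ATP; % is scaled to controls: 0 for no effect and ±100 for the full control effect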). In a few lines: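 Pre-activated (IL-1β/TNFα) JNK3 in HepG2 lysates phosphorylates biotin-GST-cJun(1-79), 10 uM ATP; anti-phospho-cJun(Ser73) AlphaScreen read at room temperature, pH 7.6 Tris buffer. Compounds pre-incubated 15 min as titrations.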
For orientation: Bead proximity is the source of the signal in Alpha formats.

Experiment [4] can be described thus: Cell Viability - N2a (AID 540).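 Also: plate controls were DMSO alone for no effect and tamoxifen control for full effect; nearly all actives have a fitted effect of over 45% in size.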 Particulars: N2a mouse neuroblastoma cell viability; activity change, negative = cytotoxicity: at 92.2 µM (top of the series). In a few lines:
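Luminescent ATP signal (CellTiter-Glo, 20 min at room temperature) served as the viability read-out after N2a cells were treated with compounds for 40 hours at 37 °C. Concentration-response data were fitted to the Hill equation for AC50.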

Experiment [5] is described as follows: Cellular Toxicity (caspase-3) HepG2 (AID 654).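 Also: cells exposed to compound for 16 hours before reading; 0% = DMSO alone and 100% = caspase signal from 100 µM tamoxifen.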 Put shortly:
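Cells plated 5 hr at 37 °C, compound added, incubated 16 hr at 37 °C. Caspase-Glo 3/7 reagent followed, 20 min at room temperature, then luminescence read. Activation scored as signal increase; AC50 from Hill fit.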

Experiment [6] in a line: Cellular Toxicity (caspase-3) BJ (AID 658).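 Also: 0% = DMSO basal and 100% = 10 µM staurosporine.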 Put shortly: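 BJ human foreskin fibroblasts, 1000 cells/well, treated 16 hours at 37 °C in complete medium; caspase 3/7 activity by Caspase-Glo luminescence after 1 hr at room temperature. Normalized to DMSO and 10 uM staurosporine; AC50 from Hill fits.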
Experiment [7] can be described thus: Cellular Toxicity (caspase-3) MRC-5 (AID 659).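 Also: 0% = DMSO basal and 100% = 10 µM staurosporine.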 Put shortly:
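MRC-5 human normal lung fibroblasts, 1500 cells/well, treated 16 h at 37 °C in complete medium. Caspase 3/7 measured by Caspase-Glo luminescence after 1 h at room temperature. Normalized to DMSO and 10 uM staurosporine; AC50 from Hill fit.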

Experiment [8] in a line: Cellular Toxicity (caspase-3) Hek293 (AID 664).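 Also: cells exposed to compound for 16 h at 37 °C before readout.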 Particulars: HEK293 caspase-3 activation, DMSO = 0%, 100 µM tamoxifen = 100%; at 92.2 µM (top of the series). In a few lines:
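Cells plated, 5 hr at 37 °C; compounds added; 16 hr at 37 °C; Caspase-Glo 3/7 reagent, 20 min RT; luminescence read. Activation expressed relative to DMSO and 100 uM tamoxifen, AC50 by Hill model.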

A short description of experiment [9]: Cellular Toxicity (caspase-3) N2a (AID 665).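 Also: compound exposure lasted 16 h at 37 °C before readout.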 Put shortly: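 N2a cells, 1500/well, 5 h settle at 37 °C; cpd 16 h, 37 °C; Caspase-Glo 3/7, 1 h RT; luminescence. Norm: DMSO = 0, 10 uM staurosporine = 100%. AC50, Hill fit.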
A short description of experiment [10]: Cellular Toxicity (caspase-3) NIH 3T3 (AID 666).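 Also: caspase signal read after 16 h compound exposure; 0% = DMSO basal and 100% = 100 µM tamoxifen stimulation.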 In a few lines: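 Luminescence from aminoluciferin released by caspase-3/7 cleavage of a peptide substrate served as read-out. Mouse fibroblast NIH 3T3 cells were exposed to compounds over a concentration range for 16 hours, and AC50 values came from standard Hill modelling.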
In experiment [11] the target is Cytochrome P450 3A4 (Homo sapiens) (UniProt P08684). Kind of experiment: qHTS Assay for Inhibitors and Substrates of Cytochrome P450 3A4 (AID 884). Also: % is scaled to controls: 0 for no effect and ±100 for the full control effect; nearly all actives have a fitted effect of over 50% in size. In a few lines:
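20 nM human CYP3A4 with 25 uM Luciferin-PPXE (at KM) in 200 mM KPO4, preincubated 10 min with compound; NADPH regeneration started a 60 min RT reaction. Luciferin detected by luminescence, normalized to 57 uM ketoconazole as full inhibition.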

Experiment [12] is described as follows: MultiTox-Fluor Cytotoxicity Assay - LYMP1-001 - Dead Cells (AID 946).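 Also: 0% = DMSO and 100% = tetraoctylammonium bromide.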 In a few lines:
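LYMP1-001 lymphoblastoid cells (2500/well) treated 16 h at 37 C. Dead-cell protease cleavage of bis-AAF-R110 read at Ex/Em 485/520. Normalized to DMSO and 15 uM tetraoctylammonium bromide; AC50 from Hill fits.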

A short description of experiment [13]: MultiTox-Fluor Cytotoxicity Assay - LYMP1-002 - Live Cells (AID 955). Also: % is scaled to controls: 0 for no effect and ±100 for the full control effect. In a few lines:
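Read-out is live-cell protease activity (cell-permeant GF-AFC substrate, fluorescence Ex/Em=405/510), where a decrease indicates acute toxicity. Human lymphoblastoid cells were treated 16 hours at 37 C in a concentration series, and AC50 values came from standard Hill modelling.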

The nature of experiment [14]: MultiTox-Fluor Cytotoxicity Assay - LYMP1-003 - Dead Cells (AID 961).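 Also: 0% = DMSO and 100% = tetraoctylammonium bromide; nearly all actives have a fitted effect of over 70% in size.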 In a few lines:
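LYMP1-003 human lymphoblastoid cells (2500/well) exposed to compound 16 h at 37 C in complete medium; dead-cell protease read with bis-AAF-R110 fluorescence (Ex/Em 485/520) after 60 min at room temperature. Normalized to DMSO and 15 uM tetraoctylammonium bromide; AC50 from Hill fit.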

Experiment [15] in a line: MultiTox-Fluor Cytotoxicity Assay - LYMP1-003 - Live Cells (AID 962).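 Also: 0% = DMSO only and full loss = 92 µM tetraoctylammonium bromide; cytotoxic hits lower the live-cell protease signal.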 In a few lines:
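qHTS, 1536-well; 2500 cells/well LYMP1-003; 5 hr 37 C settle; cpd 16 hr 37 C; MultiTox-Fluor reagent 60 min RT; live-cell protease fluor. 405/510; Hill-fit AC50; tetraoctylammonium bromide pos. ctrl.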

A short description of experiment [16]: Cell Viability - LYMP2-026 (AID 989).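 Also: cells exposed to compound for 24 h at 37 °C; % is scaled to controls: 0 for no effect and ±100 for the full control effect; nearly all actives have a fitted effect of over 50% in size.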 Put shortly:
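Luminescent ATP signal (CellTiter-Glo, 30 min room temperature) measures viable lymphoblastoid cells after 24 hr compound treatment at 37 C. Decreased ATP reflects acute toxicity; AC50 values come from Hill-equation modeling.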

A short description of experiment [17]: Cell Viability - LYMP1-002 - Assay at 24 hr (AID 993). Also: % is scaled to controls: 0 for no effect and ±100 for the full control effect. In a few lines: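 Cells plated 2500/well, 5 hr 37 C; compounds added, 24 hr 37 C; CellTiter-Glo added, 30 min RT; luminescence read. Tetraoctylammonium bromide positive control. Hill-equation AC50.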
The nature of experiment [18]: qHTS assay for small molecule agonists of retinoid X receptor alpha signaling (AID 588544). As to conditions: HEK293T RXRa-UAS-bla, beta-lactamase reporter, 18 h; 530 nm emission.
Experiment [19] deals with Peroxisome proliferator-activated receptor alpha (Homo sapiens) (UniProt Q07869). In words: qHTS assay for small molecule agonists of the peroxisome proliferator-activated receptor alpha (PPARalpha) signaling pathway (AID 651778). Also: % of control where 0% means no effect. As to conditions: PathHunter PPARalpha complementation, chemiluminescence, 6 h; stronger effect = higher value. Put shortly:
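Enzyme-fragment complementation assay in which ligand-bound PPARalpha translocates and forms an active enzyme that generates chemiluminescence. Cells were plated overnight, exposed to compound for 6 hr at 37 C, and then given detection reagent for 60 min at room temperature.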

Experiment [20] in a line: qHTS assay for cell viability of the p53RE-bla HCT-116 cell line (AID 743292). Also: % is scaled to controls: 0 for no effect and ±100 for the full control effect; nearly all actives have a fitted effect of over 55% in size. Put shortly: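 CellSensor p53RE-bla HCT-116 cells (4,000/well) pre-incubated 5 h at 37 C, then exposed to compounds in DMSO for 16 h at 37 C. Viability read as ATP content by CellTiter-Glo luminescence after 30 min at room temperature.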

“And” between values parts separate entries of the source, which are not always exact repeats. Equal values may be shown once. Inconclusive results are not listed. The source made the active and inactive calls. Unless noted, calls follow the shape of the dose curve; as a rule, active = well fitted curve in the direction sought with a large enough effect; inconclusive = small, poorly fitted or top-dose-only effect, or another doubt; inactive = no such curve, though single readings can be large; an effect the other way counts as inactive or inconclusive.

Peroxisome proliferator-activated receptor alpha (Homo sapiens), sequence (Q07869 whole entry, looked up, the tested form may be a part): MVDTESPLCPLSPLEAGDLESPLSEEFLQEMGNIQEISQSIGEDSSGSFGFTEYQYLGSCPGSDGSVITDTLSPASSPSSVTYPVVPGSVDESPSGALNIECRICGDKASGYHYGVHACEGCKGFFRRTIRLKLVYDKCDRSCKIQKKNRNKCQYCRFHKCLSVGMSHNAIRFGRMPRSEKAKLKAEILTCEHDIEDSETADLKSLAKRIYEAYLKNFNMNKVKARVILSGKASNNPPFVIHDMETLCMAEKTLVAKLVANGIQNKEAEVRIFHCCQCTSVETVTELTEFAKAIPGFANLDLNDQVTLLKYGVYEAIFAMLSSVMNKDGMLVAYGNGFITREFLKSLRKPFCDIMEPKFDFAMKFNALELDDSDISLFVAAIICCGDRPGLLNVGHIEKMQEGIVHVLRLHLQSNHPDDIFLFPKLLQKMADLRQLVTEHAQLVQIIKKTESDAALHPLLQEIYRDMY
Cytochrome P450 3A4 (Homo sapiens), sequence (P08684 whole entry, looked up): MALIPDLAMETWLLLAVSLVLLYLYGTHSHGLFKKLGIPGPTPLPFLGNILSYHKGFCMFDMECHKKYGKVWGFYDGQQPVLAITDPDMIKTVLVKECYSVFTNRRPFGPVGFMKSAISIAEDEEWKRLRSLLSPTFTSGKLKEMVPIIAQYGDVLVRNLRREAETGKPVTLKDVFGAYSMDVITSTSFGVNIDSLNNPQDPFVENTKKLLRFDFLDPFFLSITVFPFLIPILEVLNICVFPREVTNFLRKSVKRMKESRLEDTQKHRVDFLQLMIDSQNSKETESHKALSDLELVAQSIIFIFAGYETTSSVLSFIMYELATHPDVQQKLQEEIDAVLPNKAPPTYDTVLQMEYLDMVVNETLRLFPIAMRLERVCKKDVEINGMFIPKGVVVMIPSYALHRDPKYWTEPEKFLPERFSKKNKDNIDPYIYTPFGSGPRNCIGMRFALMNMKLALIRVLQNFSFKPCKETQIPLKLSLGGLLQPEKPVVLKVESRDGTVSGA

Take `CN(C)C(=O)Nc1cccc(C(F)(F)F)c1`: the Potency in experiment [1] and in experiment [2] was > 92 µM (inactive) each time. Besides, the Potency result in [3], in [4], in experiment [10], in experiment [11], in [14] and in experiment [16] was “inactive” in each case. The Potency result in experiment [17] and in experiment [20] was “inactive” in each case. In addition, the outcome in experiment [5], in experiment [6], in experiment [7], in [9], in experiment [12] and in experiment [13] was inactive. Besides, the call in [15] was inactive. Besides, the caspase-3 activation in [8] is 0.171% (inactive). Moreover, the max response is -22.3% and -23.1% in experiment [18]; -1.29% (inactive) and 0.409% (inactive) in experiment [19].
Take `C=C(Cl)CSC(=S)N(CC)CC`: the Potency in [1] and in [2] was > 92 µM (inactive) throughout. Besides, the Potency entry in experiment [4], in [10], in experiment [14], in experiment [16], in experiment [17] and in experiment [20] was “inactive” throughout. The molecule was called inactive in experiment [5], in experiment [6], in experiment [7], in experiment [9], in experiment [12] and in experiment [13]. For the same molecule, the molecule was classed as inactive in [15]. In experiment [8], the caspase-3 activation was 0.963% (inactive). The max response in experiment [18] is -16.2%; in [19], 11.5% (inactive).
Take `Cc1ccc2c(C)cccc2c1`: the Potency in [1] and in experiment [2] was > 92 µM (inactive) each time. Further, the Potency result in experiment [3], in experiment [4], in experiment [10], in experiment [11], in [14] and in [16] was “inactive” throughout. Further, the Potency entry in experiment [17] and in experiment [20] was “inactive” in each case. In addition, the outcome in experiment [5], in experiment [6], in experiment [7], in experiment [9], in experiment [12] and in experiment [13] was inactive. Besides, in experiment [15], the outcome was inactive. Besides, the caspase-3 activation in experiment [8] is -1.38% (inactive). The max response is -13.5% in [18] and 3.14% (inactive) in experiment [19].
Consider `Oc1cccc(Cl)c1Cl`, for which the Potency in [1] and in experiment [2] was > 92 µM (inactive) each time. The Potency entry in experiment [3], in experiment [4], in experiment [10], in [11], in [14] and in [16] was “inactive” each time. Further, the Potency result in experiment [17] and in experiment [20] was “inactive” throughout. Besides, the molecule was classed as inactive in experiment [5], in experiment [6], in [7], in experiment [9], in [12] and in [13]. Further, the call in experiment [15] was inactive. In addition, the caspase-3 activation in [8] was 0.0996% (inactive). Also, the figures for the max response in [18] and in experiment [19] were -10% and -2.6% (inactive), respectively.
For the molecule `N#CCBr`, the Potency in experiment [1] and in experiment [2] was > 92 µM (inactive) in each case. In addition, the Potency entry in experiment [3], in experiment [4], in [10], in experiment [11], in [14] and in experiment [16] was “inactive” throughout. Further, the Potency entry in experiment [17] and in experiment [20] was “inactive” throughout. The molecule was classed as inactive in [5], in [6], in experiment [7], in experiment [9], in experiment [12] and in experiment [13]. Also, the molecule was classed as inactive in [15]. Also, the caspase-3 activation in [8] is 1.09% (inactive). Further, the values for the max response in [18] and in experiment [19] were -6.36% and -0.274% (inactive), respectively.

(Values after PubChem BioAssay (NCATS).)
